Source: PubChem BioAssay (EPA / NIEHS)
Calls of active or inactive are those of the source. Rule for the calls: active = hit-call score of the fitted dose curve at least 0.9, where 1 is the maximum; inactive = score below 0.9.

Assays:
Settings in all cases: mRNA level, 48 h; actives raise or lower the signal
[1] = read-out: Ezrin (EZR), EZR (gene 7430); experiment: LTEA_HepaRG_EZR: Life Technologies and Expression Analysis (LTEA) Assay for Ezrin (EZR) using HepaRG (AID 2283491)
Method in brief: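 Gain or loss of EZR mRNA is scored relative to 0.5% DMSO in human HepaRG cultures treated 48 h with test chemicals in duplicate, eight half-log concentrations from 100 uM.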

[2] = read-out: Cytochrome P450 3A7 (Homo sapiens) (UniProt P24462); experiment: LTEA_HepaRG_CYP3A7: Life Technologies and Expression Analysis (LTEA) Assay for CYP3A7 using HepaRG (AID 2283492)
Method in brief: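 Differentiated HepaRG cells in serum-free induction medium exposed 48 h in duplicate to 8-point half-log series from 100 uM top in 0.5% DMSO. CYP3A7 mRNA by qRT-PCR, normalized to ACTB/GAPDH/POLR2A, bidirectional fit versus DMSO.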

CYP3A5 (gene 1577) = experiment: LTEA_HepaRG_CYP3A5: Life Technologies and Expression Analysis (LTEA) Assay for CYP3A5 using HepaRG (AID 2283493)
Method in brief: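 Human HepaRG hepatic cells receive 48 h chemical treatment at eight concentrations (half-log steps from 100 uM) in 0.5% DMSO. Expression of CYP3A5 is quantified by Fluidigm qRT-PCR and normalized to three reference genes.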

[3] = read-out: Fatty Acid-Binding Protein 1 (FABP1), FABP1 (gene 2168); experiment: LTEA_HepaRG_FABP1: Life Technologies and Expression Analysis (LTEA) Assay for Fatty Acid-Binding Protein 1 (FABP1) using HepaRG (AID 2283494)
Method in brief: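 FABP1 expression by TaqMan qRT-PCR, normalised to three housekeeping genes, in HepaRG cells after 48 h chemical treatment. Eight-point half-log series topping at 100 uM in 0.5% DMSO, duplicates; gain or loss fitted relative to vehicle.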

[4] = read-out: Cytochrome P450 4A22 (Homo sapiens) (UniProt Q5TCH4); experiment: LTEA_HepaRG_CYP4A22: Life Technologies and Expression Analysis (LTEA) Assay for Cytochrome P450 4A22 (CYP4A22) using HepaRG (AID 2283495)
Method in brief: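 Differentiated HepaRG cells in serum-free induction medium exposed 48 h in duplicate to eight half-log concentrations up to 100 uM in 0.5% DMSO. CYP4A22 mRNA quantified by TaqMan qRT-PCR, normalized to ACTB, GAPDH and POLR2A; bidirectional fit versus DMSO.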

[5] = read-out: Cytochrome P450 7A1 (Homo sapiens) (UniProt P22680); experiment: LTEA_HepaRG_CYP7A1: Life Technologies and Expression Analysis (LTEA) Assay for Cytochrome P450 7A1 (CYP7A1) using HepaRG (AID 2283496)
Method in brief: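 HepaRG, 48 h exposure, 8-pt half-log series from 100 uM, 0.5% DMSO vehicle, duplicates. Readout: TaqMan qRT-PCR mRNA vs three housekeeping genes; bidirectional curve fit against DMSO baseline.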

[6] = read-out: Glutathione S-Transferase (GSTA2), GSTA2 (gene 2939); experiment: LTEA_HepaRG_GSTA2: Life Technologies and Expression Analysis (LTEA) Assay for Glutathione S-Transferase (GSTA2) using HepaRG (AID 2283497)
Method in brief: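 GSTA2 transcript levels came from Fluidigm TaqMan qRT-PCR normalized to three housekeeping genes, fitted in both directions against DMSO. HepaRG cultures received chemicals for 48 h in serum-free induction medium (0.5% DMSO), 8 half-log concentrations up to 100 uM, duplicate.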

[7] = read-out: Glutamate-cysteine ligase catalytic (GCLC), GCLC (gene 2729); experiment: LTEA_HepaRG_GCLC: Life Technologies and Expression Analysis (LTEA) Assay for Glutamate-cysteine ligase catalytic (GCLC) using HepaRG (AID 2283498)
Method in brief: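 Expression by TaqMan qRT-PCR, normalized to three housekeeping genes (ACTB, GAPDH, POLR2A), with up- or down-regulation fitted against DMSO. HepaRG cells dosed in duplicate for 48 h with 8 half-log concentrations up to 100 uM, vehicle 0.5% DMSO.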

[8] = read-out: growth arrest and DNA damage 45 (GADD45G), GADD45G (gene 10912); experiment: LTEA_HepaRG_GADD45G: Life Technologies and Expression Analysis (LTEA) Assay for growth arrest and DNA damage 45 (GADD45G) using HepaRG (AID 2283499)
Method in brief: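 Differentiated human HepaRG cells, 48 h post-plating, exposed 48 h in serum-free induction medium to 8 half-log concentrations (top 100 uM, 0.5% DMSO) in duplicate. GADD45G mRNA measured by Fluidigm TaqMan qRT-PCR, normalized to ACTB, GAPDH, POLR2A; bidirectional fit versus DMSO.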

[9] = read-out: Glutamate-cysteine ligase regulatory (GCLM), GCLM (gene 2730); experiment: LTEA_HepaRG_GCLM: Life Technologies and Expression Analysis (LTEA) Assay for Glutamate-cysteine ligase regulatory (GCLM) using HepaRG (AID 2283500)
Method in brief: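 Endpoint is GCLM transcript level by qRT-PCR, normalized to three housekeeping genes, after 48 h chemical exposure of human HepaRG cells (0.5% DMSO vehicle, top 100 uM, half-log dilutions). Fitting was bidirectional relative to DMSO.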

[10] = read-out: Glutathione S-transferase M3 (GSTM3), GSTM3 (gene 2947); experiment: LTEA_HepaRG_GSTM3: Life Technologies and Expression Analysis (LTEA) Assay for Glutathione S-transferase M3 (GSTM3) using HepaRG (AID 2283501)
Method in brief: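 Differentiated human HepaRG cells were exposed in duplicate for 48 h in serum-free induction medium, 8 points from 100 uM top in half-log steps, 0.5% DMSO. GSTM3 mRNA was measured by TaqMan qRT-PCR, normalized to ACTB, GAPDH and POLR2A; bidirectional fit versus DMSO.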

[11] = read-out: Hypoxia-inducible factor 1-alpha (Homo sapiens) (UniProt Q16665); experiment: LTEA_HepaRG_HIF1A: Life Technologies and Expression Analysis (LTEA) Assay for Hypoxia-inducible factor 1 (HIF1A) Trancription factor using HepaRG (AID 2283503)
Method in brief: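 HIF1A transcript level read by qRT-PCR (ACTB, GAPDH, POLR2A normalization) after 48 h chemical exposure of HepaRG cultures. Eight half-log concentrations, top 100 uM, 0.5% DMSO vehicle, duplicates; bidirectional curve fit against DMSO baseline.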

[12] = read-out: 3-Hydroxy-3-Methylglutaryl-CoA Synthase 2 (HMGCS2), HMGCS2 (gene 3158); experiment: LTEA_HepaRG_HMGCS2: Life Technologies and Expression Analysis (LTEA) Assay for 3-Hydroxy-3-Methylglutaryl-CoA Synthase 2 (HMGCS2) using HepaRG (AID 2283504)
Method in brief: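 Human HepaRG cells in serum-free induction medium were exposed in duplicate for 48 h to 8-point half-log series from 100 uM top in 0.5% DMSO. HMGCS2 mRNA measured by TaqMan qRT-PCR, normalised to ACTB, GAPDH, POLR2A; bidirectional fit versus DMSO.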

[13] = read-out: Insulin Like Growth Factor 1 (IGF1), IGF1 (gene 3479); experiment: LTEA_HepaRG_IGF1: Life Technologies and Expression Analysis (LTEA) Assay for Insulin Like Growth Factor 1 (IGF1) using HepaRG (AID 2283506)
Method in brief: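 Cells are thawed, plated and cultured 48 h, then exposed in duplicate to chemical (highest 100 uM, half-log steps, 0.5% DMSO) for another 48 h. Total RNA is analysed by Fluidigm qRT-PCR for IGF1 expression relative to vehicle.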

[14] = read-out: Intercellular Adhesion Molecule 1 (ICAM1), ICAM1 (gene 3383); experiment: LTEA_HepaRG_ICAM1: Life Technologies and Expression Analysis (LTEA) Assay for Intercellular Adhesion Molecule 1 (ICAM1) using HepaRG (AID 2283507)
Method in brief: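 Differentiated human HepaRG cells in serum-free induction medium exposed 48 h in duplicate to 8 half-log concentrations (top 100 uM, 0.5% DMSO). ICAM1 mRNA quantified by TaqMan qRT-PCR, normalized to ACTB, GAPDH and POLR2A; bidirectional fitting versus DMSO.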

[15] = read-out: Insulin-like growth factor-binding protein 1 (IGFBP1), IGFBP1 (gene 3484); experiment: LTEA_HepaRG_IGFBP1: Life Technologies and Expression Analysis (LTEA) Assay for Insulin-like growth factor-binding protein 1 (IGFBP1) using HepaRG (AID 2283508)
Method in brief: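 HepaRG cells, plated 48 h then switched to serum-free induction medium, exposed in duplicate for 48 h to 8-point half-log series from 100 uM in 0.5% DMSO. mRNA measured by qRT-PCR, normalized to ACTB/GAPDH/POLR2A; bidirectional fit versus DMSO.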

[16] = read-out: Interleukin 6 (IL6), IL6 (gene 3569); experiment: LTEA_HepaRG_IL6: Life Technologies and Expression Analysis (LTEA) Assay for Interleukin 6 (IL6) using HepaRG (AID 2283509)
Method in brief: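 Transcript levels, normalized to three housekeeping genes, were quantified by qRT-PCR after 48 h chemical treatment of HepaRG cells. Eight-point half-log series from 100 uM in 0.5% DMSO, duplicates. Fitted both directions against DMSO baseline.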

[17] = read-out: Interleukin 6 Receptor (IL6R), IL6R (gene 3570); experiment: LTEA_HepaRG_IL6R: Life Technologies and Expression Analysis (LTEA) Assay for Interleukin 6 Receptor (IL6R) using HepaRG (AID 2283510)
Method in brief: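 Cells were thawed, plated and cultured 48 h, then medium was changed to serum-free induction medium. Chemicals were added in duplicate (100 uM top, half-log steps, 0.5% DMSO) for 48 h. Lysates were analyzed by qRT-PCR for IL6R expression.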

Measured: AC50

Hypoxia-inducible factor 1-alpha (Homo sapiens), sequence (Q16665 whole entry, looked up): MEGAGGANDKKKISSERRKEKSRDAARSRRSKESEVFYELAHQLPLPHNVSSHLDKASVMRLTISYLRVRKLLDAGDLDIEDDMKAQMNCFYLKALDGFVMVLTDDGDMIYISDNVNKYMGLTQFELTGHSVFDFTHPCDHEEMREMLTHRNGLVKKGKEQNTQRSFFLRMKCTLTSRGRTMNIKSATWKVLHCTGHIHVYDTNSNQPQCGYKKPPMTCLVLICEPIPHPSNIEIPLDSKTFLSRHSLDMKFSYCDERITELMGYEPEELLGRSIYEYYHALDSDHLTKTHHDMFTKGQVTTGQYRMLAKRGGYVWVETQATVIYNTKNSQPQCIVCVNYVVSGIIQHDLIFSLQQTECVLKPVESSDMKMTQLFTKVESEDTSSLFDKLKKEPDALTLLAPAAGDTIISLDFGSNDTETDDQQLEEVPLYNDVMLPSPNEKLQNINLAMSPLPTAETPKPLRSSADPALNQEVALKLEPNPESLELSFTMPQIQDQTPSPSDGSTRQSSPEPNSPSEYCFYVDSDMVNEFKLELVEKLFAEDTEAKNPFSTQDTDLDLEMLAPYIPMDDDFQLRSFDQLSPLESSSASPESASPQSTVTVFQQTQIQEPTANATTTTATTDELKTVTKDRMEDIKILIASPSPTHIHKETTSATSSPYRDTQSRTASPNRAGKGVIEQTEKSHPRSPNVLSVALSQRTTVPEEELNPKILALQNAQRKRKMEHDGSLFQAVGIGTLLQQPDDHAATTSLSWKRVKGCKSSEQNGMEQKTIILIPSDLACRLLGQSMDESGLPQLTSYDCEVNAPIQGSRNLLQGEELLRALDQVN
Cytochrome P450 3A7 (Homo sapiens), sequence (P24462 whole entry, looked up): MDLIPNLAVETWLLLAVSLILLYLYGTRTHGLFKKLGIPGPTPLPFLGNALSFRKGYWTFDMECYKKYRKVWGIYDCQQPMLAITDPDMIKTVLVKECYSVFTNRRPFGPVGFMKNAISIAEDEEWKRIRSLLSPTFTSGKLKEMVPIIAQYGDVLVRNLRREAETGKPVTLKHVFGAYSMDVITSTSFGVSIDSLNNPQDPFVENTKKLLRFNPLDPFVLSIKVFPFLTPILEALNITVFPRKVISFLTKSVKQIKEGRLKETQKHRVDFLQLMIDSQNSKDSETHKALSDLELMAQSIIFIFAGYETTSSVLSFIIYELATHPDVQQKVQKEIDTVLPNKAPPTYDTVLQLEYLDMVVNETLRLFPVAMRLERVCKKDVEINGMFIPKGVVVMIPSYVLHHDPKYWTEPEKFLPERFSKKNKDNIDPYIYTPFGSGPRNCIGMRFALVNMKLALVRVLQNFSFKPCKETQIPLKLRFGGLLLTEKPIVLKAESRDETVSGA

CN/C(=N\[N+](=O)[O-])NCc1cnc(Cl)s1
inactive: [1] | [2] | CYP3A5 (gene 1577) | [4] | [6] | [7] | [8] | [9] | [10] | [11] | [12] | [13] | [14] | [15] | [16] | [17]
active: [3] 33.4 µM | [5] 50 µM

CS(=O)(=O)c1cc(C(F)(F)F)ccc1C(=O)c1cnoc1C1CC1
inactive: [1] | [2] | CYP3A5 (gene 1577) | [3] | [4] | [5] | [6] | [7] | [8] | [9] | [10] | [11] | [12] | [13] | [14] | [15] | [17]

COc1ccc(-c2ccccc2)cc1NNC(=O)OC(C)C
inactive: [1] | [2] | CYP3A5 (gene 1577) | [3] | [4] | [5] | [6] | [7] | [8] | [9] | [10] | [11] | [12] | [13] | [14] | [15] | [17]

CC1(C)C(C(=O)OC(C#N)c2cccc(Oc3ccccc3)c2)C1(C)C (stereo not given)
inactive: [1] | [2] | CYP3A5 (gene 1577) | [3] | [4] | [5] | [6] | [7] | [8] | [9] | [10] | [11] | [12] | [13] | [14] | [15] | [16] | [17]
